From PubChem BioAssay (NCATS)
Results filed as inconclusive are left out. Entries that show only a call come without a potency. Calls of active or inactive are those of the source. Calls come from the whole dose curve; as a rule, active = well fitted curve in the direction sought with a large enough effect; inconclusive = small, poorly fitted or top-dose-only effect, or another doubt; inactive = no such curve, though single readings can be large; an effect the other way counts as inactive or inconclusive.

Tests used:
[1] = target: Metallo-beta-lactamase type 2 (Klebsiella pneumoniae) (UniProt C7C422); test: qHTS to identify inhibitors of the New Delhi Metallo-beta-lactamase (NDM): assay validation screen against the NCATS LOPAC Collection (AID 1794843);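 note: nitrocefin turnover by NDM-1 measured as 485 nm absorbance at plateau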
In short: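 NDM-1 at 2 nM final in 50 mM HEPES pH 7.0 with 1 uM ZnSO4 and 0.01% Tween20 was preincubated with library compounds in DMSO. Nitrocefin (50 uM stock) was then added, and absorbance at 485 nm was read at the kinetic plateau.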

[2] = target: Glutathione peroxidase 1 (Homo sapiens) (UniProt P07203); test: Primary qHTS Assay for Inhibitors of Recombinant Selenoprotein Glutathione Peroxidase 1 (GPX1) (AID 1845191); note: nearly all actives have a fitted effect of over 65% in size
In short: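 NADPH consumption tracked by fluorescence at 340/450 nm between t=0 and t=15 min, room temperature. Final mix: 10 nM GPX1, 100 nM glutathione reductase, 1 mM GSH, 0.5 mM NADPH, 0.5 mM cumene hydroperoxide, 0.01% BSA; 30 min compound–enzyme preincubation.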

[3] = target: Phospholipid hydroperoxide glutathione peroxidase GPX4 (Homo sapiens) (UniProt P36969); test: Primary qHTS Assay for Inhibitors of Recombinant Selenoprotein Glutathione Peroxidase 4 (GPX4) (AID 1845192); note: nearly all actives have a fitted effect of over 65% in size
In short: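 NADPH consumption followed by fluorescence at 340/450 nm, t=0 and after 15 min at room temperature. Reaction started with cumene hydroperoxide (0.5 mM final) after 30 min compound–GPX4 preincubation; final 200 nM GPX4, 100 nM GR, 1 mM GSH, 0.5 mM NADPH.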

[4] = Quantitative High-Throughput drug screen in 47 multiple myeloma cell lines against the NCATS MIPE library collection: EJM_DSMZ cell viability assay (AID 1918926; note: nearly all actives have a fitted effect of over 30% in size; note: potency is the fitted concentration of half-maximal effect)
In short: (§1)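 Primary qHTS used for cherry-picking: cells at 500/well, library compounds for 48 h (37C, 5% CO2), luminescent ATP assay.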

[5] = Quantitative High-Throughput drug screen in 47 multiple myeloma cell lines against the NCATS MIPE library collection: AMO1_DSMZ cell viability assay (AID 1918927; note: nearly all actives have a fitted effect of over 30% in size; note: potency is the fitted concentration of half-maximal effect)
In short: as §1

[6] = Quantitative High-Throughput drug screen in 47 multiple myeloma cell lines against the NCATS MIPE library collection: ARP1_JJKsccF8 cell viability assay (AID 1918928; note: nearly all actives have a fitted effect of over 40% in size; note: potency is the fitted concentration of half-maximal effect)
In short: (§2)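 Each line was plated at 500 cells/well and treated 48 h with library drugs. Viability came from CellTiter-Glo luminescence relative to DMSO and cell-free medium controls.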

[7] = Quantitative High-Throughput drug screen in 47 multiple myeloma cell lines against the NCATS MIPE library collection: ARD_JJKsccE7 cell viability assay (AID 1918929; note: potency is the fitted concentration of half-maximal effect)
In short: as §1

[8] = Quantitative High-Throughput drug screen in 47 multiple myeloma cell lines against the NCATS MIPE library collection: Karpas620_DSMZ cell viability assay (AID 1918959); note: nearly all actives have a fitted effect of over 30% in size; note: potency is the fitted concentration of half-maximal effect
In short: (§3)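 Myeloma cells (500 per well) were exposed to MIPE 4.0 compounds by pin transfer and incubated 48 hours at 37C, 5% CO2. Viability was read as ATP by CellTiter-Glo luminescence, normalised to DMSO (100%) and media-only (0%) wells.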

[9] = Quantitative High-Throughput drug screen in 47 multiple myeloma cell lines against the NCATS MIPE library collection: KMM1_JCRB cell viability assay (AID 1918960); note: nearly all actives have a fitted effect of over 30% in size; note: potency is the fitted concentration of half-maximal effect
In short: as §2

[10] = Quantitative High-Throughput drug screen in 47 multiple myeloma cell lines against the NCATS MIPE library collection: Karpas417_ECACC cell viability assay (AID 1918961); conditions: Karpas417 myeloma viability, CellTiter-Glo ATP luminescence, 48 h; viability (% of DMSO): at 45.8 µM (top of the series); note: potency is the fitted concentration of half-maximal effect
In short: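 CellTiter-Glo ATP luminescence gave viability after 48 h compound treatment at 37C of 500 multiple myeloma cells per well. Normalisation used DMSO-only wells as 100% and media-only wells as 0% viability; primary qHTS of approved and investigational drugs.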

[11] = Viability counterscreen for agonist of constitutive androstane receptor (CAR) against the NCATS DSHEA and TCM libraries (AID 1794838);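 note: cells exposed to compound for 24 h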
In short: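 Cell viability, from CellTiter-Fluor fluorescence (405/540 nm), was scored after a 24 h, 37C exposure of HepG2 cells carrying CYP2B6 reporter and hCAR to test substances in presence of 0.75 uM PK11195.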

[12] = target: Nuclear receptor subfamily 1 group I member 3 (Homo sapiens) (UniProt Q14994); test: Primary qHTS for agonist of constitutive androstane receptor (CAR) against the NCATS DSHEA and TCM libraries (AID 1794839);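 note: HepG2 cells expressing human CAR with a CYP2B6 reporter plus PK11195 antagonist; luciferase reporter luminescence read with ONE-Glo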
In short: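 Agonist mode in presence of hCAR antagonist PK11195 (0.75 µM final): test substances, 24 h, 37 °C, on HepG2-CYP2B6-hCAR cells. Same-well readouts: fluorescence viability, then ONE-Glo luminescence; CITCO as reference agonist.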

[13] = HepG2 viability counterscreen (readout 2: ATP content) against the NCATS DSHEA and TCM libraries (AID 1794840);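 note: HepG2 cells exposed to substances for about 24 h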
In short: (§4)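 Readout 1: cellular protease activity, GF-AFC substrate (25 uM final, 30 min, fluorescence 380/510 nm). Readout 2: ATP content by CellTiter-Glo luminescence after 30 min at RT. Both follow ~24 h exposure of HepG2 cells (1,000/well) to substances.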

[14] = HepG2 viability counterscreen (readout 1: protease activity) against the NCATS DSHEA and TCM libraries (AID 1794841);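 note: cells exposed to compounds for about 24 h before the protease read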
In short: as §4

[15] = target: Luciferin 4-monooxygenase (Photinus pyralis) (UniProt P08659); test: Primary firefly luciferase (FLuc) qHTS assay for identification of artifact compounds. (AID 1845220); conditions: outcome: dose series up to 54.1 µM; note: nearly all actives have a fitted effect of over 60% in size
In short: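 Compounds sat 15 min at room temperature with 10 uM luciferin and 10 uM ATP (pH 7.6 Tris acetate). Firefly luciferase (10 nM final) was then added, and luminescence was read 5 min later. Data normalized to no-enzyme and DMSO controls were Hill-fitted.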

[16] = Primary fluorescence-based thiol-reactive (MSTI) qHTS assay for identification of artifact compounds. (AID 1845221);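 note: thiol-reactive compounds lower the probe fluorescence signal; nearly all actives have a fitted effect of over 65% in size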
In short: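 MSTI probe at 4 uM final in 2% DMSO/PBS pH 7.4; compounds, 1 h at room temperature in dark. Fluorescence Ex/Em 525/598 nm, normalised to Acetyl-MSTI and MSTI, fitted to 4-parameter Hill.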

[17] = system: Nanoluciferase (engineered Oplophorus gracilirostris luciferase); test: Primary Nanoluciferase (NLuc) qHTS assay for identification of artifact compounds. (AID 1845222)
In short: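 Luminescence from secreted NLuc (filtered, 1:55-diluted S16 cell medium) read 5 min after Nano-Glo substrate; compounds preincubated 15 min, RT. Hill fits of inhibition normalized to DMSO and no-enzyme.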

[18] = Primary redox qHTS assay for identification of artifact compounds. (AID 1845223)
In short: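 Redox-cycling detection via DTT (250 uM final) oxidation coupled to Amplex Red (25 uM)/HRP (250 mU/mL) in HBSS. 15 min preincubation plus 30 min after DTT, room temperature. Ex/Em 525/598 nm; 4-parameter Hill fit against DMSO and 10 uM DA3003.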

[19] = Quantitative High-Throughput drug screen in 47 multiple myeloma cell lines against the NCATS MIPE library collection: FR4_PLB cell viability assay (AID 1918924; note: nearly all actives have a fitted effect of over 35% in size; note: potency is the fitted concentration of half-maximal effect)
In short: as §3

[20] = Quantitative High-Throughput drug screen in 47 multiple myeloma cell lines against the NCATS MIPE library collection: Delta47_JCRB cell viability assay (AID 1918925; note: potency is the fitted concentration of half-maximal effect; nearly all actives have a fitted effect of over 45% in size)
In short: as §1

Chain of Glutathione peroxidase 1 (Homo sapiens) (P07203 whole entry, looked up): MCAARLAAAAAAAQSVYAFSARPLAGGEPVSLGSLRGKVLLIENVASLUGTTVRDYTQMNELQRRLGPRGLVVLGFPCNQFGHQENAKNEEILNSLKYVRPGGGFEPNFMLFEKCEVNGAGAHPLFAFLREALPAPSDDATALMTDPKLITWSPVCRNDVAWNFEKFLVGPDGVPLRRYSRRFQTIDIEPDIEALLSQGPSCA
Chain of Metallo-beta-lactamase type 2 (Klebsiella pneumoniae) (C7C422 whole entry, looked up): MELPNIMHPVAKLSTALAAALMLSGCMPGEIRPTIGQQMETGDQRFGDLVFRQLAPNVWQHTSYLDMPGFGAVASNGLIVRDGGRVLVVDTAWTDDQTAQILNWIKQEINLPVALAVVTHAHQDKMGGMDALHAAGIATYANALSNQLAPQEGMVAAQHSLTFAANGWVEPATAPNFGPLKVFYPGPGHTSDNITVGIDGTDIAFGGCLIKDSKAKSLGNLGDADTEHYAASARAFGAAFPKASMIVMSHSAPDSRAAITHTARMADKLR
Chain of Phospholipid hydroperoxide glutathione peroxidase GPX4 (Homo sapiens) (P36969 whole entry, looked up): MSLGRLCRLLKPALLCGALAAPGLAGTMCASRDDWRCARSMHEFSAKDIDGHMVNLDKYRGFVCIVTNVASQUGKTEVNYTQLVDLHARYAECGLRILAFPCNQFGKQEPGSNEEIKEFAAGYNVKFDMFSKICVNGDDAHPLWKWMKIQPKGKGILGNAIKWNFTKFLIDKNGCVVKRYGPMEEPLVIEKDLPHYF
Chain of Nuclear receptor subfamily 1 group I member 3 (Homo sapiens) (Q14994 whole entry, looked up): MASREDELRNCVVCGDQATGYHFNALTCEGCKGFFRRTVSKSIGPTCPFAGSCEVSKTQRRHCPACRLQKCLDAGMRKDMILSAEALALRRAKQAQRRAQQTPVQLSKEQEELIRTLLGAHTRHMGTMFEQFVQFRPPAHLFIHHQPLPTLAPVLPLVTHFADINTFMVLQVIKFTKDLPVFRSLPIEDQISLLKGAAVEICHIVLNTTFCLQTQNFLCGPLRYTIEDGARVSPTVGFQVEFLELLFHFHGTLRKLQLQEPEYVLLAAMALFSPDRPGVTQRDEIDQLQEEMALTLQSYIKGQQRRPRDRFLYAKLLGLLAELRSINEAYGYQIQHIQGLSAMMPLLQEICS

CN1CCN(CCCN2c3ccccc3Sc3ccc(Cl)cc32)CC1
outcome [1]: inactive | Potency [2]: inactive | Potency [3]: inactive | Potency [4]: 23.5 µM (active) | Potency [5]: 16.6 µM (active) | Potency [6]: 20.9 µM (active) | Potency [7]: 16.6 µM (active) | Potency [8]: 4.18 µM (active) | Potency [9]: 16.6 µM (active) | Potency [10]: 0.132 µM (active)

Cn1c(=O)c2c(ncn2C)n(C)c1=O
outcome [11]: inactive | outcome [12]: inactive | outcome [13]: inactive | outcome [14]: inactive | Potency [2]: inactive | Potency [3]: inactive | Potency [4]: inactive | Potency [5]: inactive | Potency [6]: inactive | Potency [7]: inactive | Potency [8]: inactive | Potency [9]: inactive

NS(=O)(=O)c1cc2c(cc1Cl)NCNS2(=O)=O
outcome [1]: inactive | Potency [2]: inactive | Potency [3]: inactive | Potency [6]: inactive | Potency [7]: inactive | Potency [8]: inactive | Potency [9]: inactive | Potency [10]: 0.0066 µM (active)

Cc1ccc(-c2cc(C(F)(F)F)nn2-c2ccc(S(N)(=O)=O)cc2)cc1
outcome [1]: inactive | Potency [2]: inactive | outcome [15]: inactive | outcome [16]: inactive | outcome [17]: inactive | outcome [18]: inactive | Potency [4]: inactive | Potency [5]: inactive | Potency [6]: inactive | Potency [7]: inactive | Potency [8]: inactive | Potency [9]: inactive

O=C(CCCN1CCC(O)(c2ccc(Cl)cc2)CC1)c1ccc(F)cc1
outcome [1]: inactive | Potency [2]: inactive | Potency [19]: inactive | Potency [4]: inactive | Potency [5]: 20.9 µM (active) | Potency [6]: 23.5 µM (active) | Potency [7]: 16.6 µM (active) | Potency [8]: 20.9 µM (active)

CN1C(C(=O)Nc2ccccn2)=C(O)c2ccccc2S1(=O)=O
outcome [1]: inactive | Potency [2]: inactive | Potency [3]: inactive | Potency [4]: inactive | Potency [6]: inactive | Potency [7]: inactive | Potency [9]: inactive | Potency [10]: inactive

CCOC(=O)c1ncn2c1CN(C)C(=O)c1cc(F)ccc1-2
outcome [1]: inactive | Potency [2]: inactive | Potency [3]: inactive | Potency [5]: inactive | Potency [6]: 16.6 µM (active) | Potency [7]: inactive | Potency [8]: inactive | Potency [9]: inactive

Nc1nc2c(ncn2COC(CO)CO)c(=O)[nH]1
outcome [1]: inactive | Potency [2]: inactive | Potency [3]: inactive | Potency [4]: 14.8 µM (active) | Potency [5]: 13.2 µM (active) | Potency [7]: 4.18 µM (active) | Potency [9]: 6.62 µM (active) | Potency [10]: 11.8 µM (active)

OCCN1CCN(CCCN2c3ccccc3Sc3ccc(C(F)(F)F)cc32)CC1
outcome [1]: inactive | Potency [2]: inactive | Potency [20]: 18.7 µM (active) | Potency [5]: 18.7 µM (active) | Potency [6]: 18.7 µM (active) | Potency [8]: 18.7 µM (active) | Potency [9]: 20.9 µM (active)

CN(Cc1cnc2nc(N)nc(N)c2n1)c1ccc(C(=O)N[C@@H](CCC(=O)O)C(=O)O)cc1
outcome [1]: inactive | Potency [2]: inactive | Potency [19]: 37.2 µM (active) | Potency [5]: 0.0166 µM (active) | Potency [6]: 0.0332 µM (active) | Potency [8]: inactive

CC#C[C@]1(O)CC[C@H]2[C@@H]3CCC4=CC(=O)CCC4=C3[C@@H](c3ccc(N(C)C)cc3)C[C@@]21C
outcome [1]: inactive | Potency [2]: inactive | Potency [19]: 1.66 µM (active) | Potency [20]: 0.59 µM (active) | Potency [4]: 1.32 µM (active) | Potency [5]: 0.743 µM (active) | Potency [6]: 1.05 µM (active) | Potency [7]: 2.64 µM (active) | Potency [8]: 0.662 µM (active) | Potency [9]: 1.05 µM (active) | Potency [10]: 0.526 µM (active)
